Results as given in PubChem BioAssay (Tox21).
Where “and” joins values, the source holds several entries; their conditions need not be identical. Equal values may be shown once. Records with an inconclusive call do not appear. Calls of active or inactive are those of the source. The call rests on the fitted dose curve; in most records, active means well fitted curve in the direction sought with a large enough effect in the repeat runs; inconclusive means weak or mixed curves; inactive means no such curve, though single readings can be large; an effect the other way counts as inactive or inconclusive.

Legend:
[1] = A CellTox Green Cytotoxicity Assay to monitor cytotoxicity in HepG2 cells - 0 hour (AID 1224882); further: nearly all actives have a fitted effect of over 35% in size
In short: (§1)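 Measurements at 0, 8, 16, 24, 32 and 40 h of treatment captured CellTox Green fluorescence in HepG2 cells that had been co-plated with reagent and preincubated 5 h at 37 C/5% CO2.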

[2] = A CellTox Green Cytotoxicity Assay to monitor cytotoxicity in HepG2 cells - 32 hour (AID 1224883); further: nearly all actives have a fitted effect of over 50% in size; further: potency means the concentration at half of the fitted maximal effect
In short: as §1

[3] = A CellTox Green Cytotoxicity Assay to monitor cytotoxicity in HEK293 cells - 8 hour (AID 1224884); further: nearly all actives have a fitted effect of over 35% in size; further: potency means the concentration at half of the fitted maximal effect
In short: (§2)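 Tox21 screen in HEK293: membrane-impermeant cyanine dye fluoresces on binding dead-cell DNA; compound pinned 5 h post-seeding, plates held at 37 C, signal read repeatedly through 40 h.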

[4] = qHTS RealTime-Glo MT Cell Viability Assay in HepG2 cells - 16 hour (AID 1224885); further: nearly all actives have a fitted effect of over 50% in size; further: potency means the concentration at half of the fitted maximal effect
In short: (§3)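 HepG2 suspension premixed with RealTime-Glo reagents is plated at 600 cells per well and left 5 h at 37 C/5% CO2. Compounds in DMSO then go in, and bioluminescence reflecting viable cell number is recorded over 40 h.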

[5] = qHTS RealTime-Glo MT Cell Viability Assay in HEK293 cells - 24 hour (AID 1224886); further: nearly all actives have a fitted effect of over 50% in size; further: potency means the concentration at half of the fitted maximal effect
In short: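 Reads taken at 0, 8, 16, 24, 32 and 40 h from the same wells. HEK293 cells (600/well) carried RealTime-Glo reagents from seeding, with compound added after a 5 h settle at 37 C.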

[6] = qHTS RealTime-Glo MT Cell Viability Assay in HEK293 cells - 8 hour (AID 1224887); further: nearly all actives have a fitted effect of over 50% in size; further: potency means the concentration at half of the fitted maximal effect
In short: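 HEK293 + NanoLuc + prosubstrate, 600 cells/well; 5 h, 37 C/5% CO2; compound 23 nL in DMSO by pintool; 37 C; luminescence read at 0, 8, 16, 24, 32 and 40 h time points.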

[7] = A CellTox Green Cytotoxicity Assay to monitor cytotoxicity in HEK293 cells - 16 hour (AID 1224888); further: nearly all actives have a fitted effect of over 35% in size; further: potency means the concentration at half of the fitted maximal effect
In short: as §2

[8] = qHTS RealTime-Glo MT Cell Viability Assay in HepG2 cells - 0 hour (AID 1224889); further: nearly all actives have a fitted effect of over 50% in size
In short: as §3

[9] = A CellTox Green Cytotoxicity Assay to monitor cytotoxicity in HepG2 cells - 8 hour (AID 1224890); further: nearly all actives have a fitted effect of over 45% in size; further: potency means the concentration at half of the fitted maximal effect
In short: as §1

[10] = qHTS assay to identify small molecule antagonists of the estrogen receptor alpha (ER-alpha) signaling pathway using the BG1 cell line in the presence of 0.1 nM 17-beta-estradiol - cell viability counter screen (AID 1259241); further: nearly all actives have a fitted effect of over 40% in size; further: potency means the concentration at half of the fitted maximal effect
In short: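 VM7Luc4E2 cells (endogenous ER-alpha, 4×ERE-luciferase), hormone-starved 5 days in charcoal-stripped FBS, were treated with compounds plus 0.1 nM 17beta-estradiol for 22 hr at 37C; viability read in same wells as CellTiter-Fluor live-cell protease fluorescence.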

Measured: Potency

COC1=CC(=O)O[C@@H](/C=C/c2ccc3c(c2)OCO3)C1
inactive: all assays above

C=CCSSCC=C
active: [3] 54.9 µM
inactive: all other assays above

CCOP(=S)(S)OCC
inactive: all assays above

CC(CC(C(N)=O)(c1ccccc1)c1ccccc1)N(C)C (configuration not stated)
inactive: all assays above

CCCC[N+]1(C)[C@@H]2CC(OC(=O)[C@H](CO)c3ccccc3)C[C@H]1[C@@H]1O[C@@H]12 (some centres not stated)
inactive: all assays above

Cc1ccc2c(C)cccc2c1
inactive: all assays above

COC(=O)Cc1ccccc1
inactive: all assays above

CCC1(CCC(C)C)C(=O)NC(=O)NC1=O
inactive: all assays above

ClCc1ccccc1Cl
inactive: all assays above

CN1C(=O)CN=C(c2ccccc2)c2cc([N+](=O)[O-])ccc21
inactive: all assays above

CCCCC1C(=O)NC(=O)N(C2CCCCC2)C1=O (configuration not stated)
inactive: all assays above

Clc1ccccc1
inactive: all assays above

C1CS1
inactive: all assays above

CCc1ccccc1N
inactive: all assays above

CON(C)C(=O)Nc1ccc(Cl)cc1
inactive: all assays above

CCCCCCCCCCCC[N+](C)(C)CCOc1ccccc1
inactive: [1] | [8] | [10]
active: [2] 13.8 µM and 8.49 µM | [3] 24.6 µM | [4] 43.7 µM and 21.3 µM | [5] 11 µM and 10.7 µM | [6] 43.7 µM and 23.9 µM | [7] 21.9 µM and 23.9 µM | [9] 55 µM and 26.8 µM

O=C1NC(=O)C(=O)C(=O)N1
inactive: all assays above

CC1(C)[C@H](C(=O)O[C@H](C#N)c2cccc(Oc3ccccc3)c2)[C@@H]1C=C(Br)Br
inactive: all assays above

CC(C)C1(C)N=C(c2ncccc2C(=O)O)NC1=O (configuration not stated)
inactive: all assays above

c1ccc2c(c1)sc1ccccc12
inactive: all assays above

O=P(OCC(Br)CBr)(OCC(Br)CBr)OCC(Br)CBr (configuration not stated)
active: [5] 27.9 µM | [6] 24.9 µM
inactive: all other assays above

C=CC(C)(CCC=C(C)C)OC(=O)c1ccccc1N (configuration not stated)
inactive: all assays above

O=C(NCNC(=O)NC1C(=O)NC(=O)N1CO)NC1C(=O)NC(=O)N1CO (configuration not stated)
inactive: all assays above

CC(C)(C)OOC(C)(C)CCC(C)(C)OOC(C)(C)C
inactive: all assays above

CCSCc1ccccc1OC(=O)NC
inactive: all assays above

CCCN(CCC)c1c([N+](=O)[O-])cc(C(C)C)cc1[N+](=O)[O-]
inactive: all assays above

N#CC1(N=NC2(C#N)CCCCC2)CCCCC1
inactive: all assays above

C[N+]1(CCF)[C@@H]2CC[C@H]1CC(OC(=O)C(O)(c1ccccc1)c1ccccc1)C2 (some centres not stated)
inactive: all assays above

Cc1cccc(C)c1NC1=NCCCS1
inactive: all assays above

Clc1ccc(Cl)c(Cl)c1
inactive: all assays above

CCC[N+](CCC)(CCC)CCC
not listed: [8] | [10]
inactive: all other assays above

c1ccc2c(c1)-c1cccc3cccc-2c13
inactive: all assays above

C[C@H]1[C@@H]2Cc3ccc(O)cc3[C@@]1(C)CCN2C
not listed: [8]
inactive: all other assays above

CC(C)(c1ccccc1)c1cc(-n2nc3ccccc3n2)c(O)c(C(C)(C)c2ccccc2)c1
not listed: [8]
inactive: all other assays above

O=C(O)c1ccc(=O)[nH]c1
not listed: [8] | [10]
inactive: all other assays above

CCOC(C(=O)OCCN(C)C)(c1ccccc1)c1ccccc1
not listed: [8]
inactive: all other assays above

O=C(O)COc1cc(Cl)c(Cl)cc1Cl
not listed: [8]
inactive: all other assays above

CCOC(=O)C1OC1(C)c1ccccc1 (configuration not stated)
inactive: all assays above

CCCCCCCCCCCCN(C)C
not listed: [8]
inactive: all other assays above

Cc1ccccc1
not listed: [8] | [10]
inactive: all other assays above

CC(O)CN1CCN(CC(=O)[O-])CCN(CC(=O)[O-])CCN(CC(=O)[O-])CC1.[Gd+3] (configuration not stated)
inactive: all assays above

C=C(Cl)Cl
inactive: all assays above

CC(C)(C)CC(C)(C)c1ccc(O)cc1
active: [2] 27.5 µM and 15.1 µM | [3] 15.5 µM and 12 µM | [4] 34.7 µM | [6] 34.7 µM | [7] 21.9 µM and 21.3 µM | [9] 17.4 µM and 10.7 µM
inactive: [1] | [5] | [8] | [10]

CCOC(=O)c1cn2nc(OP(=S)(OCC)OCC)cc2nc1C
active: [5] 17.4 µM | [6] 17.4 µM
not listed: [8] | [10]
inactive: all other assays above

CN1C[C@H](C(=O)N[C@]2(C)O[C@@]3(O)[C@@H]4CCCN4C(=O)[C@H](Cc4ccccc4)N3C2=O)C=C2c3cccc4[nH]cc(c34)C[C@H]21
active: [4] 19.6 µM
not listed: [8] | [10]
inactive: all other assays above

CCC(C)(C)O
not listed: [8]
inactive: all other assays above

CCCC(C)(COC(N)=O)COC(=O)NC(C)C (configuration not stated)
not listed: [8]
inactive: all other assays above

Cc1nc(N(C)C)nc(OC(=O)N(C)C)c1C
inactive: all assays above

CCCCNC(=O)OCC#CI
active: [2] 54.9 µM | [4] 10.9 µM and 4.9 µM | [5] 21.8 µM and 21.9 µM | [6] 24.5 µM
inactive: [1] | [3] | [7] | [9]

SCc1ccccc1
not listed: [8]
inactive: all other assays above

CCC(C)Cl (configuration not stated)
inactive: all assays above

O=C(Cl)OCCOCCOC(=O)Cl
inactive: all assays above

CC(Cl)C(=O)O (configuration not stated)
inactive: all assays above

O=[N+]([O-])O[C@H]1CO[C@H]2[C@@H]1OC[C@H]2O[N+](=O)[O-]
not listed: [8]
inactive: all other assays above

COc1ccccc1N1CCNCC1
inactive: all assays above

Cc1ccc(N)c(C)c1
inactive: all assays above

O=[N+]([O-])c1cc(Cl)c(Cl)cc1Cl
not listed: [8]
inactive: all other assays above

CCOc1cccc(C2(N3CCN(c4ccccc4)CC3)CCC(C)CC2)c1 (configuration not stated)
not listed: [8]
inactive: all other assays above

C1CCNCC1
inactive: all assays above

O=C([O-])c1ccccn1.O=C([O-])c1ccccn1.O=C([O-])c1ccccn1.[Cr+3]
inactive: all assays above

OCCSSCCO
inactive: all assays above

CC(C)c1ccc(OP(=O)(Oc2ccc(C(C)C)cc2)Oc2ccc(C(C)C)cc2)cc1
inactive: all assays above

O=C(O)c1cc(I)cc(I)c1I
not listed: [8]
inactive: all other assays above

CN(C)c1ccc(N=O)cc1
active: [2] 39 µM | [4] 55.1 µM and 43.6 µM | [5] 15.5 µM and 24.5 µM | [6] 15.5 µM and 21.9 µM | [10] 61.3 µM
inactive: [1] | [3] | [7] | [9]

CCc1cnc(C2=NC(C)(C(C)C)C(=O)N2)c(C(=O)O)c1 (configuration not stated)
not listed: [8]
inactive: all other assays above

C[N+](C)(C)CC1CO1 (configuration not stated)
not listed: [8] | [10]
inactive: all other assays above

O=C(N/N=C/c1ccc([N+](=O)[O-])o1)c1cc([N+](=O)[O-])cc([N+](=O)[O-])c1O
not listed: [8] | [10]
inactive: all other assays above

CC(Oc1cccc(Cl)c1)C(=O)O (configuration not stated)
not listed: [8]
inactive: all other assays above

C=CC(=O)OCC
not listed: [8] | [10]
inactive: all other assays above

NP(N)(=O)NC(=O)c1ccc(F)cc1
not listed: [2] | [10]
inactive: all other assays above

CCOP(=O)(SC(C)CC)N1CCSC1=O (configuration not stated)
not listed: [2] | [10]
inactive: all other assays above

CCCCC(CC)CO[N+](=O)[O-] (configuration not stated)
not listed: [2]
inactive: all other assays above
